From PubChem BioAssay
Most compounds without a hit are left out; they make up all but 7% or so of the library.
ATXN viability = cell viability loss in ATXN counter-screen | Potency, µM (doses to about 56.7 µM), usual class: cytotoxic | S2 cells (HEK-293 line with an ATXN2-luciferase reporter) viability, CellTiter-Fluor protease fluorescence, 24 h | 400,000 compounds, 0.49% hits; also: potency is read from the fitted curve at half-maximal effect; nearly all actives have a fitted effect of over 40% in size
IL-1B inflam inh = inflammasome signaling inhibition, IL-1 beta readout; THP-1 LPS/ATP IL-1B secretion, AlphaLISA, 16 h; hits give low values; activity change, % at 57.5 µM; 360,000 compounds, 4.7% hits; AID 743279; in the data active = activity change below about -50%; inconclusive = mostly about -30% to -49%; also: % is scaled to controls: 0 for no effect and ±100 for the full control effect
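Secreted IL-1B measured by AlphaLISA bead assay after 16 h compound exposure of THP-1 cells; compounds (final up to 57.5 uM) added 1 h before LPS (250 ng/mL) and ATP (1.25 mM) stimulation; lower signal means less secretion.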
a7 integrin act = activates integrin-mediated alleviation for muscular dystrophy | alpha7betagal myoblasts, beta-gal FDG fluorescence, 48 h | Potency, µM (doses to about 38.3 µM), without a hit: at the highest dose activation, actives largely listed as activators | 350,000 compounds, 0.064% hits | AID 624291;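 also: potency is read from the fitted curve at half-maximal effect; 100% = response of the positive control SU9516; nearly all actives have a fitted effect of over 60% in size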
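alpha7betagal+/- myoblasts (passage 13, 250/well) treated 48 h at 37C with compounds at 1:260 dilution of DMSO stock. Lysed, then beta-galactosidase activity read as FDG fluorescence (ex 480/em 540) after 30 min, with pre-read for autofluorescence.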
D3 ag = D3 dopamine receptor (human) agonism; P35462; D3R DiscoveRx beta-arrestin cells, luminescence, 90 min; max activation, %; 410,000 compounds, 0.58% hits; in the data active = max activation above about 30%; also: 0% is about no effect
Target sequence (P35462 whole entry, looked up): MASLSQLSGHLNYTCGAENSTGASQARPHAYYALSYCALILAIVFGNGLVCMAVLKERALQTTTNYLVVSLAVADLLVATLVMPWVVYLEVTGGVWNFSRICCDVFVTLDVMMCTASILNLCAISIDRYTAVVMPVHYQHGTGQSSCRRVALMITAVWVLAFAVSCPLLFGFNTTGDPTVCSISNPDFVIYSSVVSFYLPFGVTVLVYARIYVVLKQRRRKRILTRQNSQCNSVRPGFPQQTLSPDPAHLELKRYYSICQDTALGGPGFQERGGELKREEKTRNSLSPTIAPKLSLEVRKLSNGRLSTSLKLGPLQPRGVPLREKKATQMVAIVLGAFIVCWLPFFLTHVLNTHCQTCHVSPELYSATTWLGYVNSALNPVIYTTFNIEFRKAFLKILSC
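Agonist-mode cell screen: cells plated at 1500/well and incubated overnight at 37 °C, then exposed to library compounds for 90 min at 37 °C. Detection reagent was added for 30–60 min at room temperature, and luminescence was read.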
ATXN2 expr inh = reduces ATXN2 reporter expression in HEK-293 cells | AID 1745845 | 360,000 compounds, 0.72% hits | Potency, µM (series often up to 57 µM), inactives show at the top dose activity change, negative = inhibition, actives largely listed as inhibitors | HEK-293 ATXN2-luciferase reporter, luminescence, 24 h; also: potency is read from the fitted curve at half-maximal effect; % is scaled to controls: 0 for no effect and ±100 for the full control effect; nearly all actives have a fitted effect of over 55% in size
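ATXN2-luciferase reporter cells (luciferase flanked by upstream and downstream ATXN2 gene portions) were treated 24 h at 37 °C with compounds at up to 57 uM. SteadyGlo luminescence gave expression; GF-AFC fluorescence gave viability.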
D3 antag = antagonists of human D3 dopamine receptor; D3R cells, DiscoveRx beta-arrestin luminescence, antagonist mode; hits give low values; AID 652054; max response, negative = inhibition, %; 360,000 compounds, 2.5% hits; P35462; in the data active = max response below about -50%; inconclusive = no clear call, values can overlap the other calls; also: % is scaled to controls: 0 for no effect and ±100 for the full control effect
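Cells expressing the human receptor were seeded at 1500 cells/well, incubated overnight at 37 degrees C in 5% CO2, then exposed to library compounds with dopamine controls for 90 minutes at 37 degrees C before luminescent detection.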
The depositor's hits bear a star; i = inactive; ? = inconclusive; . = not tested or not shown; ! = a repeat was not active. Unless noted, calls follow the shape of the dose curve; as a rule, active = well fitted curve in the direction sought with a large enough effect; inconclusive = small, poorly fitted or top-dose-only effect, or another doubt; inactive = no such curve, though single readings can be large; an effect the other way counts as inactive or inconclusive.

SMILES	ATXN viability	IL-1B inflam inh	a7 integrin act	D3 ag	ATXN2 expr inh	D3 antag
CCOC(=O)C1CCN(S(=O)(=O)c2cc(-c3onc(C)c3C)ccc2C)CC1	.	.	.	-2	.	.
COc1cc(CNc2ccc3[nH]c(=O)[nH]c3c2)cc(Br)c1OCc1ccc(F)cc1	?	.	-3%	33*!	?	13
CCOC(=O)c1c(CN2CCN(C)CC2)oc2ccc(O)cc12	i	28	-6%	-3	-4%	-54*
O=C(CSc1nc2ccccc2o1)Nc1cc(C(F)(F)F)ccc1N1CCOCC1	i	-50*	-11%	-6	-30%	-18
COc1cccc2cc(-c3csc(-c4ccc(Cl)cc4)n3)c(=O)oc12	i	.	.	5	7%	.
Cn1c(CN2CCCCC2)nc2cc(NC(=O)c3cccc(Br)c3)ccc21	?	-78*	15%	-16	?	-21
O=C(NNc1ncc(C(F)(F)F)cc1Cl)c1c(Cl)cccc1Cl	i	19	-9%	-9	?	-70*
Cc1cccc(NC(=O)Cn2nc([N+](=O)[O-])c(Br)c2C)n1	i	15	-5%	9	-9%	10
CC1(C)Cc2c(c(N3CCOCC3)nc3snc(Br)c23)CO1	i	0	4%	0	-3%	22
CSc1ccc(OC2CCCCC2NS(=O)(=O)c2ccccc2)cc1 (centres undefined)	i	14	5%	5	-24%	-17
Cc1cc(NC(=O)CSc2nnc3c(C)cc4cc(C)c(C)cc4n23)no1	i	-10	1%	5	-1%	14
NCCOc1ccc(C2CCCCC2)cc1	i	-186*	-76%	-10	.	1
c1ccc(NC2=NCCN2CCC2CCCCC2)cc1	i	0	-17%	-91	-11%	-63*
Cc1ccccc1S(=O)(=O)NC(=O)C1(C)CCN1C(=O)c1cccc2ccccc12 (centres undefined)	i	15	.	2	18%	-13
Cc1occc1C(=O)Nc1cccnc1	i	13	-10%	0	11%	14
COC(=O)C(NC(=O)c1ccccc1)C(C)(C)SCc1ccccc1 (centres undefined)	i	8	14%	-5	.	-8
COc1ccccc1C(NC(=O)C1CCN(CCOc2ccccc2)CC1)c1ccccn1 (centres undefined)	i	-12	.	-7	-5%	-55*
CCOc1cc(CNCc2cc(OC)cc(OC)c2)ccc1OC	i	-58*	0%	0	-27%	10
Cc1ccc(Nc2nc(OC(C(F)(F)F)C(F)(F)F)nc(N3CCOCC3)n2)cc1	i	-80*	-2%	5	-14%	32
Cc1cccnc1C(NC(=O)C1CCN(CCCOc2ccccc2)CC1)c1ccc(F)cc1 (centres undefined)	i	-17	.	-27	-2%	-105*
COC(=O)c1cccc(NC(=O)c2ccc(OC)c(Cl)c2)c1	?	-72*	12%	12	18%	-13
CCN(CC)S(=O)(=O)c1ccc(N/N=C/c2cccnc2)nc1	i	-12	-32%	2	.	-11
CN(CCOC(=O)c1cccc(F)c1)Cc1ccccc1	i	7	6%	-6	.	-88*
COc1cccc(/C=N/Nc2ncccc2[N+](=O)[O-])c1OC	i	-29	-5%	-6	3.2µM*	?
Cc1ccccc1N1C(=O)C(Oc2ccc(Cl)cc2)C1CNC(C)(C)C (centres undefined)	i	-55*	-11%	-1	-9%	1
O=C(COc1ccc(Cl)cc1Cl)NCc1ccncc1	?	9	-10%	2	8%	7
O=C1C(=O)c2c(ccc3ccccc23)-c2ccccc21	5µM*	-87*	-23%	-14	3.2µM*	-53*
Cc1ccc(NC(=O)c2oc3ccccc3c2NC(=O)c2ccccc2C)cc1	?	.	.	2	5%	.
O=C(Nc1cc([N+](=O)[O-])ccc1Cl)C(Sc1ccccc1)c1ccccc1 (centres undefined)	i	-9	-29%	-6	6%	-16
